Experimental data published in the supplement of paper PMC8728848.
The full list was thinned out, with the strongest signals kept by preference.

What was measured:
Test in all cases: glycan array binding signal (z-score within array); higher = stronger binding
Details in all cases: glycan notation: IUPAC condensed, linker removed
[1] = target: Fuc(a1-2)Gal(b1-4)[Fuc(a1-3)]GlcNAc(b1-3)GalNAc
Summary of the method: (§1)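 Columns mapping to the same glycan were averaged after glycan names were converted to IUPAC-condensed notation. The data come from 3228 arrays in the Consortium for Functional Glycomics database, limited to those with an available protein sequence. Binding is reported as a within-array Z-score averaged across arrays of one protein sequence and across linkers.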

[2] = target: Fuc(a1-2)[Gal(a1-3)]Gal(b1-3)GlcNAc
Summary of the method: as §1

[3] = target: Fuc(a1-2)[Gal(a1-3)]Gal(b1-3)GlcNAc(b1-2)Man(a1-3)[Fuc(a1-2)[Gal(a1-3)]Gal(b1-3)GlcNAc(b1-2)Man(a1-6)]Man(b1-4)GlcNAc(b1-4)GlcNAc
Summary of the method: as §1

[4] = target: Fuc(a1-2)[Gal(a1-3)]Gal(b1-3)GlcNAc(b1-2)Man(a1-3)[Fuc(a1-2)[Gal(a1-3)]Gal(b1-3)GlcNAc(b1-2)Man(a1-6)]Man(b1-4)GlcNAc(b1-4)[Fuc(a1-6)]GlcNAc
Summary of the method: as §1

[5] = target: Fuc(a1-2)[Gal(a1-3)]Gal(b1-3)GlcNAc(b1-6)GalNAc
Summary of the method: as §1

[6] = target: Fuc(a1-2)[Gal(a1-3)]Gal(b1-4)Glc
Summary of the method: as §1

[7] = target: Fuc(a1-2)[Gal(a1-3)]Gal(b1-4)GlcNAc
Summary of the method: as §1

[8] = target: Fuc(a1-2)[Gal(a1-3)]Gal(b1-4)GlcNAc(b1-2)Man
Summary of the method: as §1

[9] = target: Fuc(a1-2)[Gal(a1-3)]Gal(b1-4)GlcNAc(b1-2)Man(a1-3)[Fuc(a1-2)[Gal(a1-3)]Gal(b1-4)GlcNAc(b1-2)Man(a1-6)]Man(b1-4)GlcNAc(b1-4)GlcNAc
Summary of the method: as §1

[10] = target: Fuc(a1-2)[Gal(a1-3)]Gal(b1-4)GlcNAc(b1-2)Man(a1-3)[Fuc(a1-2)[Gal(a1-3)]Gal(b1-4)GlcNAc(b1-2)Man(a1-6)]Man(b1-4)GlcNAc(b1-4)[Fuc(a1-6)]GlcNAc
Summary of the method: as §1

[11] = target: Fuc(a1-2)[Gal(a1-3)]Gal(b1-4)GlcNAc(b1-3)GalNAc
Summary of the method: as §1

[12] = target: Fuc(a1-2)[Gal(a1-3)]Gal(b1-4)GlcNAc(b1-6)GalNAc
Summary of the method: as §1

[13] = target: Fuc(a1-2)[Gal(a1-3)]Gal(b1-4)[Fuc(a1-3)]GlcNAc
Summary of the method: as §1

[14] = target: Fuc(a1-3)[Gal(b1-4)]GlcNAc(b1-2)Man(a1-3)[Fuc(a1-3)[Gal(b1-4)]GlcNAc(b1-2)Man(a1-6)]Man(b1-4)GlcNAc(b1-4)GlcNAc
Summary of the method: as §1

[15] = target: Fuc(a1-3)[Gal(b1-4)]GlcNAc(b1-3)Gal(b1-3)[Fuc(a1-4)]GlcNAc
Summary of the method: as §1

[16] = target: Fuc(a1-3)[Gal(b1-4)]GlcNAc(b1-3)Gal(b1-4)[Fuc(a1-3)]GlcNAc(b1-3)Gal(b1-4)[Fuc(a1-3)]GlcNAc
Summary of the method: as §1

[17] = target: Fuc(a1-3)[Gal(b1-4)]GlcNAc(b1-6)GalNAc
Summary of the method: as §1

[18] = target: Fuc(a1-3)[Gal3S(b1-4)]GlcNAc6S
Summary of the method: as §1

[19] = target: Gal(a1-3)Fuc(a1-2)Gal(b1-4)GlcNAc(b1-3)[Gal(a1-3)Fuc(a1-2)Gal(b1-4)GlcNAc(b1-6)]GalNAc
Summary of the method: as §1

[20] = target: Gal(b1-3)GlcNAc(b1-2)Man(a1-3)[Gal(b1-3)GlcNAc(b1-2)Man(a1-6)]Man(b1-4)GlcNAc(b1-4)GlcNAc
Summary of the method: as §1

[21] = target: Gal(b1-3)GlcNAc(b1-3)Gal(b1-4)GlcNAc(b1-3)Gal(b1-4)GlcNAc(b1-2)[Gal(b1-3)GlcNAc(b1-3)Gal(b1-4)GlcNAc(b1-3)Gal(b1-4)GlcNAc(b1-6)]Man(a1-6)[Gal(b1-3)GlcNAc(b1-3)Gal(b1-4)GlcNAc(b1-3)Gal(b1-4)GlcNAc(b1-2)Man(a1-3)]Man(b1-4)GlcNAc(b1-4)[Fuc(a1-6)]GlcNAc
Summary of the method: as §1

[22] = target: Gal(b1-4)GlcNAc(b1-2)Man(a1-3)Man(b1-4)GlcNAc(b1-4)GlcNAc
Summary of the method: as §1

[23] = target: Gal(b1-4)GlcNAc(b1-2)Man(a1-3)[GlcNAc(b1-2)Man(a1-6)]Man(b1-4)GlcNAc(b1-4)GlcNAc
Summary of the method: as §1

[24] = target: Gal(b1-4)GlcNAc(b1-2)[Gal(b1-4)GlcNAc(b1-4)]Man(a1-3)[Gal(b1-4)GlcNAc(b1-2)Man(a1-6)]Man(b1-4)GlcNAc(b1-4)GlcNAc
Summary of the method: as §1

[25] = target: Gal(b1-4)GlcNAc(b1-3)Gal(b1-3)GalNAc
Summary of the method: as §1

[26] = target: Gal(b1-4)GlcNAc(b1-3)Gal(b1-3)GlcNAc
Summary of the method: as §1

[27] = target: Gal(b1-4)GlcNAc(b1-3)Gal(b1-4)Glc
Summary of the method: as §1

[28] = target: Gal(b1-4)GlcNAc(b1-3)Gal(b1-4)GlcNAc(b1-3)Gal(b1-4)GlcNAc(b1-2)Man(a1-3)[Gal(b1-4)GlcNAc(b1-3)Gal(b1-4)GlcNAc(b1-3)Gal(b1-4)GlcNAc(b1-2)Man(a1-6)]Man(b1-4)GlcNAc(b1-4)[Fuc(a1-6)]GlcNAc
Summary of the method: as §1

B1: EEA (Euonymus europaeus) (protein)
chain: MASTIIATGPTYRVYCRAAPNYNMIVGKGVAFLAPIDETNELQYWYKDDTYSYIKDEAGLPAFSLVNKATGLTLKHSNHHPVPVKLVTYNPNVVDESVLWSQADDRGDGYSAIRSLTNPASHLEAAPLNDWSYNGAIIMGGVWIDAYNQQWKIEPHTG
[1]
  glycan array binding signal (z-score): 0.023
[2]
  glycan array binding signal (z-score): 5.83
[3]
  glycan array binding signal (z-score): 5.22
[4]
  glycan array binding signal (z-score): 3.76
[5]
  glycan array binding signal (z-score): 3.77
[6]
  glycan array binding signal (z-score): 4.49
[7]
  glycan array binding signal (z-score): 6.17
[8]
  glycan array binding signal (z-score): 3.94
[9]
  glycan array binding signal (z-score): 11.4
[10]
  glycan array binding signal (z-score): 5.12
[11]
  glycan array binding signal (z-score): 4.01
[12]
  glycan array binding signal (z-score): -0.195
[13]
  glycan array binding signal (z-score): -0.181
[14]
  glycan array binding signal (z-score): -0.21
[15]
  glycan array binding signal (z-score): -0.169
[16]
  glycan array binding signal (z-score): -0.252
[17]
  glycan array binding signal (z-score): -0.124
[18]
  glycan array binding signal (z-score): -0.209
[19]
  glycan array binding signal (z-score): 4.66
[20]
  glycan array binding signal (z-score): -0.157
[21]
  glycan array binding signal (z-score): -0.049
[22]
  glycan array binding signal (z-score): -0.282
[23]
  glycan array binding signal (z-score): -0.235
[24]
  glycan array binding signal (z-score): -0.173
[25]
  glycan array binding signal (z-score): -0.23
[26]
  glycan array binding signal (z-score): -0.101
[27]
  glycan array binding signal (z-score): -0.156
[28]
  glycan array binding signal (z-score): -0.144
